Results published in PubChem BioAssay AID624330 (Southern Research Specialized Biocontainment Screening …, 2012).
The campaign covered roughly 340,000 compounds. About 2,100 (0.62%) were called active.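 How the source made its calls: active means first-screen hits whose inhibition reached a set limit at any dose in the follow-up dose series; inconclusive means inhibition above the set first-screen limit but never retested; inactive means the rest.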 These entries were drawn from the full list. Potency and affinity values are given separately.

Molecular target: Rac GTPase-activating protein 1 (Homo sapiens) (UniProt Q9H0H5)
Assay: MgcRacGAP GTPase-activating activity inhibitors, confirmation, biochemical, ADP Hunter fluorescence, primary and confirmatory (AID 624330);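 further: fluorescence reports GDP produced by GAP-driven GTP hydrolysis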
Details: MgcRacGAP-stimulated Rac1 GTP hydrolysis, at 30 µM, hits give high values, GST-tagged Rac1 F28L mutant substrate

Sequence of Rac GTPase-activating protein 1 (Homo sapiens) (Q9H0H5 whole entry, looked up): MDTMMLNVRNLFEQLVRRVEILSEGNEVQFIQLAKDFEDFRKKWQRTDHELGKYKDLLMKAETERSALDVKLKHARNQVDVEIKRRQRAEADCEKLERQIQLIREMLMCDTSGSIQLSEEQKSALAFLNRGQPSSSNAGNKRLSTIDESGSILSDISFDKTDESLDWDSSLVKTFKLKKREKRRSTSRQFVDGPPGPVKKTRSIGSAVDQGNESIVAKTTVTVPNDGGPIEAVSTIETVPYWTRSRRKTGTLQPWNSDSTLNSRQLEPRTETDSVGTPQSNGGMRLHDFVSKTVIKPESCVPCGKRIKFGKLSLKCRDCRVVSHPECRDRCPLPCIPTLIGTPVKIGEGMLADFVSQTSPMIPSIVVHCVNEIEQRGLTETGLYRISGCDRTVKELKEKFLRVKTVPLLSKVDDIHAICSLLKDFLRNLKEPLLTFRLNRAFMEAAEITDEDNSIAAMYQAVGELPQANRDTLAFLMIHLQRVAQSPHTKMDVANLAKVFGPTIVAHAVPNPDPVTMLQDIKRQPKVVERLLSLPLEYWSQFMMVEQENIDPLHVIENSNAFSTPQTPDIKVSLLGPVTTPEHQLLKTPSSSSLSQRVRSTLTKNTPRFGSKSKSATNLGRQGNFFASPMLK

inhibition, inactive:
Cc1nc2ncnn2c(C)c1Cc1cccc(C(F)(F)F)c1 5.74%, CC1Cc2ccccc2N1C(=O)CNc1ccccc1N1CCCCC1 (centres undefined) -0.46%, CCCCNC(=O)N1c2ccccc2CC1C (centres undefined) 1.84%, Cc1cc(N2C(=O)C(O)=C(C(=O)c3cc4ccccc4o3)C2c2ccc(Cl)cc2)no1 (centres undefined) -5.51%, O=[N+]([O-])c1ccccc1NS(=O)(=O)c1ccccc1 0.32%, Cc1ccc2[nH]ccc(=O)c2c1 10.1%, O=c1cc[nH]c2c1ccc1c(=O)cc[nH]c12 10.4%, CC1CCC2(CC1)NC(=O)N(CC(=O)N1CC(C)CC(C)C1)C2=O (centres undefined) 3.96%, CCc1ccc2c(c1)C(c1ccc([N+](=O)[O-])cc1)=NNC(c1ccc(C)cc1)=N2 11%, O=C(O)c1cc(N/N=C/c2ccncc2)ccc1Cl -1.57%, Cc1ccc(/C=N/Nc2cccc(C(=O)O)c2)s1 27.8%, Cc1ccc(/C=N/Nc2ccc(F)cc2)s1 8.64%, CSc1ccc(/C=N/Nc2ccc(Cl)c(C(=O)O)c2)cc1 5.85%, O=C1NN(c2ccc(F)cc2)C(=O)/C1=C\C=C\c1ccco1 8.7%, CC1=NN(c2ccc(Cl)c(C(=O)O)c2)C(=O)C1 14.9%, CC1=NN(c2ccc(C(=O)OC(C)C)cc2)C(=O)/C1=C\C=C\c1ccco1 3.71%, CCOC(=O)c1ccc(N2N=C(C)/C(=C/C=C/c3ccco3)C2=O)cc1 3.99%, O=C(C1=C(O)C(=O)N(CCN2CCOCC2)C1c1cccc(Br)c1)c1cc2ccccc2o1 (centres undefined) 4.64%, C=CCC[C@@H](Cc1ccc(F)cc1)C(=O)OC[C@@H](Cc1c[nH]c2ccccc12)NC(=O)[C@@H](CC=C)CC(=O)N[C@H](CO)Cc1ccccc1 11.1%, CCN(CC)C1CCN(C(=O)c2cc(COc3cccc4cccnc34)on2)C1 (centres undefined) -5.07%, COC(=O)C(NC(C)=O)(Nc1ccc(C)cn1)C(F)(F)F (centres undefined) -9.84%, O=[N+]([O-])c1ccccc1CN1CCN(Cc2ccccn2)CC1 28.6%, COc1cc(CN2CCC(C(=O)NC(C)(C)C)CC2)ccc1OCc1ccccc1 29.2%, CCOC(=O)c1cc(CC)sc1NC(=O)Cc1ccsc1 14.6%, C#Cc1ccc(CN2CCN(CCc3ccccc3)C(CCO)C2)cc1 (centres undefined) 5.19%, Cc1c(C)c2ccc(OCC(=O)NC3CCN(Cc4ccccc4)CC3)cc2oc1=O 4.93%, C[C@@H]1CCCCO[C@H](CN(C)C(=O)Nc2ccc(F)cc2)[C@@H](C)CN([C@H](C)CO)C(=O)c2cc(NC(=O)c3ccccc3)ccc2O1 5.34%, Oc1ccc(N=Nc2ccc3ccccc3c2)cc1 18.5%, O=C(O)c1ccccc1N=Nc1ccc(O)cc1 13.8%, Nc1ccc(N=Nc2ccccc2Cl)c(N)n1 10.4%, Nc1ccc(N=Nc2ccccc2)c(N)n1 8.49%, O=C(Nc1cccc(-c2ccccc2)c1)N1CCN(C(=O)Nc2cccc(-c3ccccc3)c2)CC1 14.5%, Cc1cc(NC(=O)c2ccc(C)o2)no1 2.09%, CCOC(=O)N1CCC(N2Cc3cccc(C(=O)Nc4ccc(N(CC)CC)cc4C)c3C2=O)CC1 -10.8%, COC(=O)CNC(=O)c1nn(-c2cccc(OC)c2)c(=O)c2ccccc12 7.12%, O=c1c(CN2CCN(c3cccc(Cl)c3)CC2)coc2c(Cl)cc(Cl)cc12 1.43%, CCOC(=O)C1CCN(Cc2coc3c(Cl)cc(Cl)cc3c2=O)CC1 14.9%, CCOC(=O)c1cnc2c(cnn2C)c1NCCC(O)C(F)(F)F (centres undefined) 12.4%, COc1ccc(CCC(=O)NC2CCCc3ccccc32)cc1OC (centres undefined) 5.44%, CCOc1ccc(NC(=O)c2cc3n(n2)C(C(F)(F)F)CC(c2ccco2)N3)cc1 (centres undefined) 6.77%, COc1ccc(NC(=O)c2cc3n(n2)C(C(F)(F)F)CC(c2ccco2)N3)cc1 (centres undefined) 14.5%, CCN(C[C@H]1N[C@@](Cc2ccccc2)(C(=O)OC)[C@H]2C(=O)N(Cc3ccccc3)C(=O)[C@@H]12)C(=O)COc1ccccc1 2.94%, Cc1cc2c([nH]c3ccccc32)c(C)n1 17.6%, Cc1cc2[nH]c3ccccc3c2c(C)n1 5.1%, O=C(NCc1ccncc1)C(=O)Nc1ccc2c(c1)OCO2 3.26%, Cc1ccc(CNc2ccc3c(c2)OCO3)cc1 10.4%, O=C(NCc1ccncc1)Nc1ccc2c(c1)OCO2 14.7%, Cc1cc(NCc2ccncc2)ccc1Br 22.5%, COc1ccc(CN(C)C(=O)Cc2ccc(OC)c(S(=O)(=O)N3CCOCC3)c2)cc1 6.77%, O=C1CSC(c2cn(-c3ccccc3)nc2-c2cc3ccccc3oc2=O)N1Cc1cccnc1 (centres undefined) -1.18%, CCN(CC)CCCN(C(=O)c1ccccc1F)c1nc(-c2ccc(OC)cc2)cs1 13.2%, CSc1nnc(-c2nnc(SC)n2-c2ccccc2)n1-c1ccccc1 5.06%, c1ccc(C2=NN(c3ccccc3)CC2)cc1 10.1%, COC(=O)C1=C(C)NC(=O)NC1c1ccc(OCC(=O)N2CCCCC2)cc1 (centres undefined) 6.29%, CC1(C)OC(=O)C=C[C@]2(C)[C@H]3CC[C@@]4(C)[C@H](C(=O)O)OC(=O)[C@H]5O[C@]54[C@]3(C)C(=O)C[C@@H]12 10.6%, C[C@@H]1CN([C@H](C)CO)S(=O)(=O)c2ccc(C#Cc3ccccc3)cc2O[C@@H]1CN(C)C(=O)CN(C)C 10.8%, CCOc1ccc(/C=N/NC(=O)Cc2csc(Nc3cccc(C(F)(F)F)c3)n2)cc1 13.7%, Cc1ccc(/C=C/C(=O)Nc2ccncc2)o1 8.37%, Cc1ccc(/C=C/C(=O)Nc2ccc([N+](=O)[O-])cc2)o1 5.27%
